Measured values reported in the supplement of paper PMC11732987, “Enantioselective OTUD7B fragment discovery through chemoproteomics screening and high-throughput optimisation” (Communications Chemistry, 2025).

Tests used:
Experiment in all cases: log2 ratio of Biotin-Ahx-Ub-VS probe labelling (fragment/DMSO); higher = less target engagement (more negative = stronger competition), active = hit call of the paper (q ≤ 0.05, log2 ratio ≤ -1)
Conditions in all cases: compound concentration: 200 uM; treatment time: 3 h
USP42 = target: T1, USP42 (UniProt Q9H9J4)
T1 sequence (whole entry): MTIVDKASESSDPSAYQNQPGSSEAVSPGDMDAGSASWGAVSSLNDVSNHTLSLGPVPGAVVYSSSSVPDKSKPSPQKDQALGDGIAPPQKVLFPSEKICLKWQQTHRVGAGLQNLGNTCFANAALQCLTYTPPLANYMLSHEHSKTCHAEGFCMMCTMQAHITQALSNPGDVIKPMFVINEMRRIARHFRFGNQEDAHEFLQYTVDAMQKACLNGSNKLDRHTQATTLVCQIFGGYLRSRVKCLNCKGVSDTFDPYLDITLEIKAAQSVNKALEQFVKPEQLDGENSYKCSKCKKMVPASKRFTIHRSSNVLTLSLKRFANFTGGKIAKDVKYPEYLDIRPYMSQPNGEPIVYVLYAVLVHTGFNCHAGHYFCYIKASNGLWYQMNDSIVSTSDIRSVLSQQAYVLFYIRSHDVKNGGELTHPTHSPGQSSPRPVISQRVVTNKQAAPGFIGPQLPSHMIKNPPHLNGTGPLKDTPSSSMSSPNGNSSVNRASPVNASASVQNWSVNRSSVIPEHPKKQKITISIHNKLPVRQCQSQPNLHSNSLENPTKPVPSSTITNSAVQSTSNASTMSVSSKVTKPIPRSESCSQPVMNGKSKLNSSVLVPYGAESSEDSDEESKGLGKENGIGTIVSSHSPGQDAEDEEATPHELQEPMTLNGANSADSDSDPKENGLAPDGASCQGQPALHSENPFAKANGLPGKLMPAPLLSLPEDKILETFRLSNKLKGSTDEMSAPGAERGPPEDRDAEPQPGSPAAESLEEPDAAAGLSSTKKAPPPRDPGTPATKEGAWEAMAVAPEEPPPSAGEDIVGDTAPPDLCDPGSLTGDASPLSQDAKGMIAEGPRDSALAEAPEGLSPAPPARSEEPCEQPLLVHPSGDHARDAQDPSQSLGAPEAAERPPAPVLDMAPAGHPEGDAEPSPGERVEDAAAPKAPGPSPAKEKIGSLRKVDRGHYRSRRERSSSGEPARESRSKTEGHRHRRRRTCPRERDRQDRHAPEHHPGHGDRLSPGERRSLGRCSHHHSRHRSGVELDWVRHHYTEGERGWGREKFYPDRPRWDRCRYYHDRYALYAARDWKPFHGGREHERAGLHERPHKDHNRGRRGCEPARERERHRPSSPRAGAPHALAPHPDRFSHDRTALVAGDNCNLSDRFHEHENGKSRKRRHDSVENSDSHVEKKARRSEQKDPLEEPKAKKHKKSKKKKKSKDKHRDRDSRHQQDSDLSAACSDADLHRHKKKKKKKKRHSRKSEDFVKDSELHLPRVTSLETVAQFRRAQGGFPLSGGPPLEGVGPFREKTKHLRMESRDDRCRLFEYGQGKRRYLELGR
Procedure, shortened: (§1)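 Fragment (200 µM) or vehicle was incubated for 3 h with triplicate HEK293T lysate samples of 495 µg, which were then treated with Biotin-Ahx-Ub-VS at 0.5 µM final for 1 h. Labelled DUBs were enriched on NeutrAvidin, digested with LysC and trypsin, and analysed by diaPASEF LC-MS/MS. Values are average log2 fragment/vehicle ratios from an unpaired t-test on global-median-normalised Spectronaut label-free quantities, using proteins with ≥2 unique peptides.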

USP46 = USP46 (UniProt P62068)
Procedure, shortened: as §1

USP47 = target: T2, USP47 (UniProt Q96K76)
T2 sequence (whole entry): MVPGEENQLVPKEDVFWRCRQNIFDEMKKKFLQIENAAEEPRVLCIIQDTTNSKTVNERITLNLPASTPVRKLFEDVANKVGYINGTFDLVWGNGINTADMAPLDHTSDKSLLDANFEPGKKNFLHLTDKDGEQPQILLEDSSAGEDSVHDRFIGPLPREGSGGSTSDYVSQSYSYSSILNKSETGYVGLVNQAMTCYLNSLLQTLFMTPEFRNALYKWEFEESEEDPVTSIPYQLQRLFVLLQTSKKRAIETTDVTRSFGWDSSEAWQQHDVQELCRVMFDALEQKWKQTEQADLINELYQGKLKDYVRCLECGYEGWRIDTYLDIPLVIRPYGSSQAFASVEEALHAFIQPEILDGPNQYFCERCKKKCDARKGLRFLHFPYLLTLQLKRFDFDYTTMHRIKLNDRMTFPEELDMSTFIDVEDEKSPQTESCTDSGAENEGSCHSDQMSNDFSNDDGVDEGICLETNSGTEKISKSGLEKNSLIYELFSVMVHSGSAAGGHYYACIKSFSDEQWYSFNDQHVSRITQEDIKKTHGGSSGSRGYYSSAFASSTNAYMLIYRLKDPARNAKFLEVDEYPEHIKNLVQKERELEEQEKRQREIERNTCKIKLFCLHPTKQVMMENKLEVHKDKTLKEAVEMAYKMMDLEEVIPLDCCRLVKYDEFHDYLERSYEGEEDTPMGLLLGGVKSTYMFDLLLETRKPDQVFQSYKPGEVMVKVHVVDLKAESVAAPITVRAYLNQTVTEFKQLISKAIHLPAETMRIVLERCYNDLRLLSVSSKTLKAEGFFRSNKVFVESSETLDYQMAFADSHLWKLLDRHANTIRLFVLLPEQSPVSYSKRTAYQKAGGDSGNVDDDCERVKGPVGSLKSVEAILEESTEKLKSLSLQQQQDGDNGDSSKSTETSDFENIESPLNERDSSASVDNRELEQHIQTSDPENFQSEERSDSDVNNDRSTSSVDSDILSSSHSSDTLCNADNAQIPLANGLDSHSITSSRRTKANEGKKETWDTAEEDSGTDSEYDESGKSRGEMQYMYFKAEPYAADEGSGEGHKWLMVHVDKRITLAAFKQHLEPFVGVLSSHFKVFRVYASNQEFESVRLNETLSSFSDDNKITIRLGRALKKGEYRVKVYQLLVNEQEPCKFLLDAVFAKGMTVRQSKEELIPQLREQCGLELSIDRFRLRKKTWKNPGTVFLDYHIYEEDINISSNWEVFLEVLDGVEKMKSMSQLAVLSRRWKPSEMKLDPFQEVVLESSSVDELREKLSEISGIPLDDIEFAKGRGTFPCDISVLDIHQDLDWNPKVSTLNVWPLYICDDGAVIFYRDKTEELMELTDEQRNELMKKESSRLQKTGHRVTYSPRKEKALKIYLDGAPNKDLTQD
Procedure, shortened: as §1

USP48 = target: T3, USP48 (UniProt Q86UV5)
T3 sequence (whole entry): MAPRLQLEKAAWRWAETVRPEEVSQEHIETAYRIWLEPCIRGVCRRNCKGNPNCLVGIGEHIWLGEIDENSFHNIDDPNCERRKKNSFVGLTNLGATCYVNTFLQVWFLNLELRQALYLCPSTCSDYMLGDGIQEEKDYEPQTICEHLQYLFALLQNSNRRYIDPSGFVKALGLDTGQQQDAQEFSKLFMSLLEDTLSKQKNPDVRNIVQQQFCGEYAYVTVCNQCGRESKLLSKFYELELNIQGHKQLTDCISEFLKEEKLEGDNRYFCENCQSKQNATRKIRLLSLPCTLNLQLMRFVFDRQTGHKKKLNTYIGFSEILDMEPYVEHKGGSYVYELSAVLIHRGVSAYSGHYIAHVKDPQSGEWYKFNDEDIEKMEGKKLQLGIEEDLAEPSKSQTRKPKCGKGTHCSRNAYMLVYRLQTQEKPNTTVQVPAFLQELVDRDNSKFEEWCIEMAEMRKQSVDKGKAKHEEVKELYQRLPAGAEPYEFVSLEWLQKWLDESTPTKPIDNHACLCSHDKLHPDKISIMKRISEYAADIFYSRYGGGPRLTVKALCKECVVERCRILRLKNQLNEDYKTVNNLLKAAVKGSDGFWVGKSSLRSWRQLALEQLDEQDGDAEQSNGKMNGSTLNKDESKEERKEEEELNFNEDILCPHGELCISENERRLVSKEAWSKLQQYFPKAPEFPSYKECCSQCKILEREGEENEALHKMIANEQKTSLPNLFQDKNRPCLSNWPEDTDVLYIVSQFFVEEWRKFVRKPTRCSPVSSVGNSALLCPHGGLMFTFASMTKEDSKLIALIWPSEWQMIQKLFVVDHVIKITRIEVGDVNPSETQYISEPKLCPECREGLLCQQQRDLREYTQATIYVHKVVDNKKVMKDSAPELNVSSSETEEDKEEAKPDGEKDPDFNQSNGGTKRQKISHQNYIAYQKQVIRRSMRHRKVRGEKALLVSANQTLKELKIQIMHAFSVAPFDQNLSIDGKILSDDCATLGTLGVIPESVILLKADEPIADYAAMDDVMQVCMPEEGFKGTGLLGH
Procedure, shortened: as §1

USP5 = target: T4, USP5 (UniProt P45974)
T4 sequence (whole entry): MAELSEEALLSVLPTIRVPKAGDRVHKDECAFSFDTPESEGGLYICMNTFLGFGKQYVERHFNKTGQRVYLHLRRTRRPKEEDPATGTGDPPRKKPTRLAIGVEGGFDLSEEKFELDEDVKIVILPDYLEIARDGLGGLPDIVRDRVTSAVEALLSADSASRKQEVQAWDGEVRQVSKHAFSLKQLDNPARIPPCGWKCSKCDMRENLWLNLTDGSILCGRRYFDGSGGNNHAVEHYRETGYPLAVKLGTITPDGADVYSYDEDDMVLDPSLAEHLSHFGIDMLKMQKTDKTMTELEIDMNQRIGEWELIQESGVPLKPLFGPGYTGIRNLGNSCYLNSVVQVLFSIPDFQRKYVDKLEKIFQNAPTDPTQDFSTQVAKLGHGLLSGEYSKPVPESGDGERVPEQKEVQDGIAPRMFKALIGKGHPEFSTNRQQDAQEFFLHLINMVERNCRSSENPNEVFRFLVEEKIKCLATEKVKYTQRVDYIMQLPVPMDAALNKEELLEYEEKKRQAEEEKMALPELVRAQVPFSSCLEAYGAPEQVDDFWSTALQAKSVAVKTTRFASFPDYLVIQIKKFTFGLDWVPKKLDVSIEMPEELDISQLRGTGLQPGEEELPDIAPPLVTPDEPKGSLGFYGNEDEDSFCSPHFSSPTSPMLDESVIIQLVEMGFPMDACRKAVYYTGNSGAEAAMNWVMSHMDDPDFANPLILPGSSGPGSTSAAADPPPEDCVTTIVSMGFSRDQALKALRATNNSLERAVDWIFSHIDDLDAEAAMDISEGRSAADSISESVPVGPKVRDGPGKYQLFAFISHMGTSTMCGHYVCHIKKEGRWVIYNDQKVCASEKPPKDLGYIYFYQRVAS
Procedure, shortened: as §1

USP54 = USP54 (UniProt Q70EL1)
Procedure, shortened: as §1

USP7 = USP7 (UniProt Q93009)
Procedure, shortened: as §1

USP8 = target: T5, USP8 (UniProt P40818)
T5 sequence (whole entry): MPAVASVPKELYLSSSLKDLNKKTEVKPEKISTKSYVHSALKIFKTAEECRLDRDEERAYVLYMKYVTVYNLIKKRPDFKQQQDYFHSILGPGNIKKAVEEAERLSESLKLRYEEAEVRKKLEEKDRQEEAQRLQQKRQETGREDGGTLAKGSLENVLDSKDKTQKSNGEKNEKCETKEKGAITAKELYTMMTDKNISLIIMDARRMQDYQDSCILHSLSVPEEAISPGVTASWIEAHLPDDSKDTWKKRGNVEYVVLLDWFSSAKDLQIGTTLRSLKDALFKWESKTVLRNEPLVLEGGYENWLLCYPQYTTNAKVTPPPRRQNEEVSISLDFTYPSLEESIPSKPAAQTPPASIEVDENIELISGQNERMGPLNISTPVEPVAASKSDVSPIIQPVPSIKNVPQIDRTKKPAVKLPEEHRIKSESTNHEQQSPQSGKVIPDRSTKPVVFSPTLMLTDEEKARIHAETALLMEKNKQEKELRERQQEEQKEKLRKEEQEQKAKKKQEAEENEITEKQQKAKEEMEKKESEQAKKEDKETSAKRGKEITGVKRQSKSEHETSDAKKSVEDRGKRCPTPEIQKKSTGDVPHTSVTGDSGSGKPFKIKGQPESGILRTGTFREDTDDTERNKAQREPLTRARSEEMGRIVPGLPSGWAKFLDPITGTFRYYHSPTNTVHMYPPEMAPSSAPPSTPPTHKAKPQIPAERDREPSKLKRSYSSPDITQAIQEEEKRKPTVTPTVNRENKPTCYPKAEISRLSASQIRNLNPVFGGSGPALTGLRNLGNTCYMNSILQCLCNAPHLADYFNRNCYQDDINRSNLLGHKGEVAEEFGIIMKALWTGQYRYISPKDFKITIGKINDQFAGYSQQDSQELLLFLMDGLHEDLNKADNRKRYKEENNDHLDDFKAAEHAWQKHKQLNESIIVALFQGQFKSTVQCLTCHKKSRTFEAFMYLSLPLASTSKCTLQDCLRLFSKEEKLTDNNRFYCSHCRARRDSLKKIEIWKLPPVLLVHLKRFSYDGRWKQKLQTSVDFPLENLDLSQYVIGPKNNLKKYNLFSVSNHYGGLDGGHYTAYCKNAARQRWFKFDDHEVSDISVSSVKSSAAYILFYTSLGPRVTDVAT
Procedure, shortened: as §1

Measured: log2 ratio of Biotin-Ahx-Ub-VS probe labelling

Chain of USP46 (P62068 whole entry): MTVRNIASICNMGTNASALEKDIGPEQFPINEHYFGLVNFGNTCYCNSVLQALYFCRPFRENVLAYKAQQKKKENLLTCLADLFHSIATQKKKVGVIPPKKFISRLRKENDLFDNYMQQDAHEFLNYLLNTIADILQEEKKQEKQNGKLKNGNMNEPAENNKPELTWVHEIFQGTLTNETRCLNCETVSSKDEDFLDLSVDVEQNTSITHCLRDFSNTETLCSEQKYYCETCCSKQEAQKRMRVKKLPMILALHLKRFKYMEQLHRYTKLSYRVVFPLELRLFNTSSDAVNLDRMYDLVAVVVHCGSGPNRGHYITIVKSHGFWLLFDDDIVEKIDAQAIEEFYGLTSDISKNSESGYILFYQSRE
Chain of USP54 (Q70EL1 whole entry): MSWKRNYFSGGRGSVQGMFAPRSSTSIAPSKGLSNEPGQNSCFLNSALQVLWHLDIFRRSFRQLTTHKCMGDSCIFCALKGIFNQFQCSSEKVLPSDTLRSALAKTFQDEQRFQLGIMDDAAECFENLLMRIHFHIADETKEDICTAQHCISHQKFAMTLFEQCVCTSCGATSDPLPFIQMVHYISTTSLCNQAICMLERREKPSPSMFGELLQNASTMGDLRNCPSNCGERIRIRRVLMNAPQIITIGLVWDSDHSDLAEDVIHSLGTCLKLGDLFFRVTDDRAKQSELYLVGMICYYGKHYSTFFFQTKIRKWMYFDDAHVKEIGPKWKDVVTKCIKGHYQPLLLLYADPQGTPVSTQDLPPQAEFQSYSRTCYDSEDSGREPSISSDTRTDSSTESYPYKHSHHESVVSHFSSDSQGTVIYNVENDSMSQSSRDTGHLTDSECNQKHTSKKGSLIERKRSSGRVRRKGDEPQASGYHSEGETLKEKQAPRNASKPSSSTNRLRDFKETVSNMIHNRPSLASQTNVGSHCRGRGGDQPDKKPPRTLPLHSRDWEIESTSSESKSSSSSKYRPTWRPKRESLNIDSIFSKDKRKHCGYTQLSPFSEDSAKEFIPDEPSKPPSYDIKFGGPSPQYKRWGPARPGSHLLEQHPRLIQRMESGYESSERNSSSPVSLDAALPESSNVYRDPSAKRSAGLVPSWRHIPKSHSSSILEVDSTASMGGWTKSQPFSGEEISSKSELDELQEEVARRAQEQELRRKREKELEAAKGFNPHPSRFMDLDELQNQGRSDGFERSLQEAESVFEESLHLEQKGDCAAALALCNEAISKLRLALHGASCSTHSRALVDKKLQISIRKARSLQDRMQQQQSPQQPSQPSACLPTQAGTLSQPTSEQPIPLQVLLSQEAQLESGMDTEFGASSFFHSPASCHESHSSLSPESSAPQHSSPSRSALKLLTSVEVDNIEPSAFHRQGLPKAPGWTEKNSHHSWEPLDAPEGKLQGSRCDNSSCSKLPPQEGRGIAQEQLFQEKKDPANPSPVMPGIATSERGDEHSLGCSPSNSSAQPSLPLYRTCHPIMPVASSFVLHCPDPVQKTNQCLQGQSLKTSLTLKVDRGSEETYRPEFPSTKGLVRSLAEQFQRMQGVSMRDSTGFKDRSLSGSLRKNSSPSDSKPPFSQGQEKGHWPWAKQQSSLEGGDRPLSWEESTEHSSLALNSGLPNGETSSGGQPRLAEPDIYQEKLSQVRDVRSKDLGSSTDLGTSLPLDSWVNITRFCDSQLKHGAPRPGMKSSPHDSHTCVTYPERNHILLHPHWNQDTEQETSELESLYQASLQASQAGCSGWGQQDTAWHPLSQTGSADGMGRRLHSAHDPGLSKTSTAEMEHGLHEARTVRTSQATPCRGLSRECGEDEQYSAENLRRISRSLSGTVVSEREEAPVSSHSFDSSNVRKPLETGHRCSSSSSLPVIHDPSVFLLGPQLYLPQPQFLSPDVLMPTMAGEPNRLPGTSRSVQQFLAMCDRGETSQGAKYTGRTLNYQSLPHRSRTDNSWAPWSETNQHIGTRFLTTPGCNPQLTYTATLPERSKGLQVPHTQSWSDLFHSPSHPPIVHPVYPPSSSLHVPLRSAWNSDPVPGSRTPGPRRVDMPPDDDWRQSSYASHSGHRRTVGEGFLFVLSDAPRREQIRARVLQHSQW
Chain of USP7 (Q93009 whole entry, looked up): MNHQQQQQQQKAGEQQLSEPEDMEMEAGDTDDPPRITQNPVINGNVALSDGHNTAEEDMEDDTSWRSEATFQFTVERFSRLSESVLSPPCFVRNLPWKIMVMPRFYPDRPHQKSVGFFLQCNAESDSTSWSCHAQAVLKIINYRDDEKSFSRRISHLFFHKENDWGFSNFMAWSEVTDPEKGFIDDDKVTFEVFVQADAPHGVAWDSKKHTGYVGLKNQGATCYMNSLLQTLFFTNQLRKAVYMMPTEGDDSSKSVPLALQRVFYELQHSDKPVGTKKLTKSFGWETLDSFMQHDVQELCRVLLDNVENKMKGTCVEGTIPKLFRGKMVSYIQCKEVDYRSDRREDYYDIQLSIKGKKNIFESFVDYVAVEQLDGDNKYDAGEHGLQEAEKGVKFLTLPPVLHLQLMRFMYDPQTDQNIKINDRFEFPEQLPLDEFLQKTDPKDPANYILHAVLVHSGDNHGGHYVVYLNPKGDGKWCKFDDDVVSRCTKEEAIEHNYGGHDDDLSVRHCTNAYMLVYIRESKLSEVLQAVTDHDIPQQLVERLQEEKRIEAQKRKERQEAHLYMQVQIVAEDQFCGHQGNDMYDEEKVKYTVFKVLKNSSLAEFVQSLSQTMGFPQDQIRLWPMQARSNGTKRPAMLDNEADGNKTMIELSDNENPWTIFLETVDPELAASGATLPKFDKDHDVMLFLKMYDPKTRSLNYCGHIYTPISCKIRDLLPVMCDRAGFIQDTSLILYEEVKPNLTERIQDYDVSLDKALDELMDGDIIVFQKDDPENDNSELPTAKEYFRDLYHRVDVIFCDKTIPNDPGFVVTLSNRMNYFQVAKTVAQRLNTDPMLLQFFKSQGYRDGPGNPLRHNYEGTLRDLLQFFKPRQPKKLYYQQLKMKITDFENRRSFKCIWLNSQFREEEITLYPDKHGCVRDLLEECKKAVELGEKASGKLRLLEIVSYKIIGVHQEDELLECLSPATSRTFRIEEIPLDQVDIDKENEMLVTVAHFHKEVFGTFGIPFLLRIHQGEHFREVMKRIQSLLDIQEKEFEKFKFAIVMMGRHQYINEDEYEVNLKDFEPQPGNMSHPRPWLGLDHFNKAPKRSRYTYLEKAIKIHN

CC1CN(c2ccc(NC(=O)CCl)cc2)CC(C)O1 (stereo not drawn)
inactive: USP42 0.0421 | USP46 0.0265 | USP47 -0.557 | USP48 -0.402 | USP5 -0.0419 | USP54 0.973 | USP7 -0.186 | USP8 -0.0842
